Hit rate of the full screen: of about 48,000 compounds, about 13,000 (27%) showed an effect of 50% or more. This is one part of the list.
Test system: Wolbachia pipientis
Test: Anti-Wolbachia Cell-Based Screen
Type: functional
Parameters: scale not given: in the data most compounds retested in dose-response had high values
Conditions: 5 µM

| SMILES | Percent Effect [%] |
| --- | --- |
| CN(C)S(=O)(=O)c1ccc(-c2nc(C#N)c(NC3CC3)o2)o1 | 107.9 |
| CC(C)c1cc(C(=O)N(c2ccc(F)cn2)C2CCOCC2)on1 | -4.853 |
| c1cc(CNCC2CNc3ccnn3C2)cc(OC2CCCCC2)n1 (configuration not stated) | 87.88 |
| CCN(C(=O)CN(Cc1cccc(O)c1)C1CCC(O)CC1)C1CC1 (configuration not stated) | 5.971 |
| CC1(C)CN(CC(F)(F)F)CCN1CC(=O)NC1CCCC1 | 1.341 |
| CC(C)N(Cc1ccccc1)C(=O)NCCNC(=O)c1cccnc1 | -12.62 |
| c1coc(-c2noc(CN3CCc4c(ncn4C4CC4)C3)n2)c1 | -13.05 |
| CCNC(=O)NCc1cnn(-c2ccc(F)cc2F)c1 | -2.386 |
| CN(C)c1nccnc1C1CCCN(c2cnccn2)C1 (configuration not stated) | 115.4 |
| CC(C)N1CC(C(=O)NC(C)(C)CNC(=O)OC(C)(C)C)CC1=O (configuration not stated) | 16.31 |
| COc1cccc(CN2CCCC3(CCN(C(=O)N4CCCC4)C3)C2)c1.O=C(O)C(F)(F)F (configuration not stated) | 81.34 |
| CSCCC(NC(=O)c1ccc2ccccc2n1)C(=O)O (configuration not stated) | -5.769 |
| Cn1ccnc1COc1ccc(CN2CCC(C(N)=O)CC2)cc1 | 122.5 |
| CCc1cnc(C)nc1NCc1nc(COC)no1 | 13.28 |
| CN(C)C(=O)N1CCN(Cc2nc3ccccc3[nH]2)[C@H]2CS(=O)(=O)C[C@H]21 | -17.35 |
| Cn1cc(N2CC3(COCCN(Cc4ccsc4)C3)OCC2=O)cn1.O=C(O)C(F)(F)F (configuration not stated) | -6.124 |

| SMILES | Percent Effect [%] |
| --- | --- |
| CNC(=O)c1cccc(NC(=O)NCc2ccc(SC)cc2)c1C | -19.71 |
| COc1ccc(C(C(=O)O)N2CCN(C3CCCC3)CC2)cc1OC (configuration not stated) | 20.13 |
| CCc1nc(C2CCCN2Cc2nc(C3CC3)no2)no1 (configuration not stated) | -2.971 |
| COCCN1CCCC1c1ccnc(-c2ccccc2)n1 (configuration not stated) | 120.2 |
| CN(CCc1ccncc1)c1cnn(C)c(=O)c1Br | 103 |
| CCO[C@@H]1CC[C@H]2[C@H]1OCCN2S(=O)(=O)C1CC1 | 110.7 |
| CC(=O)N1N=C(Cc2ccccc2)OC1C(=O)NCC(C)C (configuration not stated) | 119.9 |
| CC(=O)N1CC[C@H]2OCC[C@@H](C(=O)Nc3cccnc3C)[C@@H]2C1 | 106.3 |
| CCS(=O)(=O)Nc1cnn(Cc2cccc(C)c2)c1 | 89.42 |
| CCOC(=O)N1CCN(c2nc(C)ncc2CC)CC1 | -1.601 |
| Cc1ccc(NC(=O)CNc2ccn(CC(N)=O)n2)c(Cl)c1 | 2.31 |
| COCC(=O)N1CCC(c2n[nH]c3nccnc23)CC1 | 142.1 |
| O=C(O)C(F)(F)F.O=C([C@@H]1COC[C@H]2CN(CC3CC3)C[C@H]21)N1CCC(F)CC1 | -0.2992 |
| CCN1CCN(CC(O)c2ccc(Br)cc2)CC1 (configuration not stated) | 16.45 |
| O=S(=O)(NCC1(O)CCOCC1)c1ccccc1Br | 8.924 |
| CCN1CC[C@@]2(C(=O)N3CCCC3)CCN(S(C)(=O)=O)CC[C@@H]12.O=C(O)C(F)(F)F | -22.27 |
